Assay results from PubChem BioAssay.

assay: anti-His antibody binders, primary screen, artefact control for SMM control protein annotation, biochemical, small-molecule microarray, 635 nm fluorescence (AID 1128); conditions: anti-His Alexa647 antibody binding, higher = more signal;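 further: score merges feature fluorescence with signal-to-noise for each printed compound spot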

Structure (SMILES)	composite z-score
COCCOC(=O)N1C(=O)[C@@]2(c3cc(C#CCC(C(=O)OC)C(=O)OC)ccc31)[C@H](C(N)=O)[C@H]1C(=O)O[C@H](c3ccccc3)[C@H](c3ccccc3)N1[C@@H]2c1ccc(O)cc1	2.22
COc1cc(OC)c(C(O)C2C=CC3C(=O)N(c4ccccc4)C(=O)C3N2Nc2ccc(C(C)C)cc2)cc1Br (stereo unspecified)	-0.0881
C#CCN1[C@@H](Cc2ccccc2)C(=O)O[C@H](Cc2ccccc2)[C@@H]1/C=C/C1CC1	1.3
CN(C)CCCNC(=O)[C@@H]1c2ccccc2C(=O)N(Cc2ccccc2C(F)(F)F)[C@H]1c1ccc(CO)cc1	-1.51
COc1ccc([Si](C)(C)[C@H]2[C@H](CCO)O[C@@]3(C(=O)N(Cc4ccc(NC(=O)[C@H](C)O)cc4)c4ccccc43)[C@@H]2C)cc1	1.4
CCOC(=O)C[C@H]1[C@H](OC(=O)c2ccccc2-c2ccccc2)[C@@H](NC(=O)c2ccc3ccccc3c2)c2cc(OCCCO)ccc2N1C(=O)Cc1ccc(OC)cc1	-0.262
COCCCN1C(=O)[C@@]2(c3ccc([N+](=O)[O-])cc3)CC(=O)N(CC34CC5CC(CC(C5)C3)C4)[C@@H]2c2ccc(CO)cc21	-0.0041
C=C1C(=O)C=C2CN(C(=O)c3ccccc3)[C@@](Cc3ccc(OC)cc3)(C(=O)OC)[C@@H]12	1.07
C=CCNC(=O)[C@H]1[C@@H]2C(=O)O[C@@H](c3ccccc3)[C@@H](c3ccccc3)N2[C@@H](c2ccc(OCCO)cc2)[C@]12C(=O)Nc1ccccc12	2.03
COCCOC(=O)N1C(=O)[C@@]2(c3ccccc31)[C@H](c1ccc(O)cc1)N1[C@H](c3ccccc3)[C@H](c3ccccc3)OC(=O)[C@H]1[C@@H]2C(=O)N1CCCCCCC1	2.71
C[N+](C)(C)CCCCNC(=O)[C@H]1C[C@H]2C(=O)N[C@@H](Cc3ccccc3)C(=O)N2[C@H]1c1cccc(OCCO)c1	2.93
CC(C)[Si](C#CCCc1ccccc1)(O[C@H](c1ccccc1)c1cn(Cc2ccccc2)nn1)C(C)C	0.269
COc1ccc([Si](C)(C)[C@@H]2[C@@H](CC(=O)N3Cc4ccccc4C[C@H]3CO)O[C@]3(C(=O)N(Cc4cccc(N5CCOC5=O)c4)c4ccccc43)[C@H]2C)cc1	1.23
CN1C(=O)[C@@H]2[C@@H](CC(COc3ccccc3)=C3[C@@H](CCc4ccccc4)OB(O)C[C@@H]32)C1=O	-0.526
COc1cc(C(O)C2C=CC3C(=O)N(c4ccccc4)C(=O)C3N2Nc2ccccc2F)cc(OC)c1OC (stereo unspecified)	1.66
CCCCN1CC=CC23O[C@@H]4/C=C\CCCOC(=O)C4[C@H]2C(=O)N(C(CO)C(C)C)[C@@H]3C1=O (stereo partly specified)	0.0807
O=C1N(CCS(=O)(=O)c2ccccc2)c2ccccc2C[C@]12N=C(c1ccc(OCCCO)cc1)O[C@@H]2c1ccccc1	2.16
O=C1NC(=O)C2C1C=CC(C(O)c1ccc([N+](=O)[O-])cc1)N2Nc1ccccn1 (stereo unspecified)	0.753

Structure (SMILES)	composite z-score
O=C1[C@H]2C=C(I)[C@H](C[C@@H]2OCCCCCCO)[C@@]12CO2	-0.624
CN(C)C(=O)[C@]1(Cc2ccccc2)N=C(c2ccc(OCCCO)cc2)O[C@@H]1c1ccccc1CN=[N+]=[N-]	0.997
Cc1ccc(C(C)CC(O)C2C=CC3C(=O)N(C)C(=O)C3N2Nc2ccccc2)o1 (stereo unspecified)	0.298
CCCCCCc1nc(-c2ccc(-c3ccc(Cl)c(Cl)c3)o2)cc2c1[Si](C(C)C)(C(C)C)OC2	-0.265
CC1CC/C=C\[C@H]2OC34C=CCN(c5ccc(Cl)cc5)C(=O)[C@H]3N(CCCCCCO)C(=O)[C@]4(C)C2C(=O)O1 (stereo partly specified)	0.867
C=C(CCCC)/C(=C/C[C@H](OC(=O)c1ccncc1)c1cccc(OCCO)c1)c1cnc2ccccc2c1	0.13
C[C@@H]1ON(c2ccccc2)[C@H](c2ccccc2)[C@H]1C(=O)O	0.468
CCOC(=O)C1=CC[C@@H](c2ccc(OC)cc2)N(S(=O)(=O)c2ccc(C)cc2)[C@H]1CC	1.17
COC(=O)[C@@]1(Cc2ccc(OC)cc2)[C@H]2c3cc(C(=O)N(C)C)[nH]c3C[C@H]2CN1C(=O)c1ccccc1	0.279
CCCCC(O)C1C=CC2C(=O)N(c3ccccc3)C(=O)C2N1Nc1ccccc1 (stereo unspecified)	0.781
CC(C)OC(=O)CC(=O)CC(O)c1cccc([N+](=O)[O-])c1 (stereo unspecified)	0.68
O=C1NC(=O)C2C1C=CC(C(O)c1ccc(B(O)O)cc1)N2Nc1ccc(Cl)cc1Cl (stereo unspecified)	0.207
O=C1c2ccccc2[C@@]2(Cc3ccccc3N(Cc3ccccc3)C2=O)[C@H](c2ccc(CO)cc2)N1Cc1ccccc1Cl	-0.743
CO[C@H]1O[C@H](CO)[C@@H](OC(=O)Nc2ccccc2)[C@H](OC(=O)Nc2ccccc2)[C@H]1OC(=O)Nc1ccccc1	2.2
COCCCNC(=O)[C@@]1(CCS(=O)(=O)c2ccccc2)COC(c2ccc(OCCCO)cc2)=N1	3.75
COc1ccc(C(O)C2C=CC3C(=O)NC(=O)C3N2Nc2ccc(Cl)cc2Cl)c2ccccc12 (stereo unspecified)	1.54
O=C1C[C@@](C(=O)O)(c2ccc([N+](=O)[O-])cc2)[C@@H](c2ccc(CO)cc2)N1C1CCCCC1	1.82
CC(C)(C)N1CC=CC23O[C@@H]4/C=C\CCCOC(=O)C4[C@H]2C(=O)N(CCCCCO)[C@@H]3C1=O (stereo partly specified)	-1.23
